The list is not random: actives were taken first. Their share in the collection is about 4.7%.
MLLE-PAM2 inh = blocks PAM2 peptide binding to the PABP1 MLLE domain. P11940. GST-MLLE / FITC-PAM2 fluorescence polarization. inhibition, % at 20 µM. 360,000 compounds, 0.36% hits; in the data active means inhibition above about 35%, passing the limit was not always enough
ALR inh = inhibitors of human sulfhydryl oxidase ALR. P55789. purified ALR, DTT oxidation, H2O2 HRP-luminol luminescence. inhibition, % (no concentration beside the values). 290,000 compounds, 3.8% hits;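 active means mean replicate inhibition above about 79%, with every replicate also reaching it, limit read from the data; inconclusive means only one of the two criteria met; inactive means mean below limit and not every replicate reaching it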
Target sequence (P55789 whole entry, looked up): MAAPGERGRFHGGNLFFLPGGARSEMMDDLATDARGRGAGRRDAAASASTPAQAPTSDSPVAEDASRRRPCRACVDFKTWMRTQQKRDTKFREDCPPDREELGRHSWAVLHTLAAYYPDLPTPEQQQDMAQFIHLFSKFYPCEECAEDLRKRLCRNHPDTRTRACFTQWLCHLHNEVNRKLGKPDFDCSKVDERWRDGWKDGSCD
PABP polyA inh = PABP-poly(A) binding inhibition; P11940; PABP-poly(A) RNA binding, fluorescence polarization; inhibition, % at 35 µM; 290,000 compounds, 1% hits;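 further: calls also rest on retests at 20 µM and on dose response follow-up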
SUMO HTRF inh = SUMOylation inhibition | P63279 | HTRF SUMOylation assay, SAE1/SAE2 + UBC9, in vitro | AID 2006 | 290,000 compounds, 0.36% hits | inhibition, % at 35 µM; in the data active means inhibition above about 50%, passing the limit was not always enough; inconclusive means no clear call, values can overlap the other calls
Target sequence (P63279 whole entry, looked up): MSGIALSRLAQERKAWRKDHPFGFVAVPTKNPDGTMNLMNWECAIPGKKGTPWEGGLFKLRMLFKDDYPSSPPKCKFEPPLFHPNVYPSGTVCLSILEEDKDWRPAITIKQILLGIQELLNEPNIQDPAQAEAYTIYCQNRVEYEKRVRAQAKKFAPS
eIF4H inh = inhibitors of RNA binding by human eIF4H. 290,000 compounds, 0.94% hits. eIF4H fluorescence polarization binding assay. inhibition, % at 35 µM. Q15056;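 further: calls also rest on retests at 20 µM and on dose response follow-up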
Efflux pump inh = antifungal efflux pump inhibition, Nile Red retention; S. cerevisiae Candida pump triplex; 330,000 compounds, 0.44% hits; inhibition, % at 10 µM;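 active means plate passing quality check with inhibition over a set limit, or well fluorescence over plate mean plus 4 SD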;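 further: Nile Red retained in pooled yeast measured as flow cytometry median fluorescence; higher means more Nile Red kept so more efflux inhibition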
Numbers stand for hits; i = inactive; ? = inconclusive; nt = no result given; ! = repeats disagree. Unless noted, how the calls were made is not given here.

SMILES	MLLE-PAM2 inh	ALR inh	PABP polyA inh	SUMO HTRF inh	eIF4H inh	Efflux pump inh
CCOc1ccccc1N1CCN(CC(=O)N(CC(C)C)c2c(N)n(CC(C)C)c(=O)[nH]c2=O)CC1	i	i	51.2	i	9.0	i
O=C(c1ccc(Cl)c(S(=O)(=O)N2CCOCC2)c1)N1CCN(c2ccccc2)CC1	i	i	i	i	i	i
COc1ccccc1NCCC(=O)OCC(=O)Nc1ccccc1F	i	99	nt	nt	nt	i
CC1Cc2nc(SCC(=O)N3CCOCC3)n(-c3ccccc3)c(=O)c2S1 (stereo not given)	i	99	i	i	i	i
C[C@H](CO)N1C[C@H](C)[C@@H](CN(C)Cc2ccc(C(=O)O)cc2)OCc2cnnn2CCCC1=O	i	nt	nt	nt	nt	nt
Cc1ccc(S(=O)(=O)N[C@@H](Cc2ccccc2)C(=O)CCl)cc1	i	98	i	i	i	i
CC(=O)NC(=S)Nc1sc2c(c1C(N)=O)CCC(C)C2 (stereo not given)	i	89	i	i	i	i
Cc1cc(C=O)c(C)n1-c1cc(C(=O)O)cc(C(=O)O)c1	i	i	i	i	i	i
Cc1cc(S(=O)(=O)NCc2ccccc2)ccc1OCC(=O)N1CCCC1	i	i	i	i	i	i
O=S1(=O)[C@H]2C[C@@H]3C=C[C@]2(CN1Cc1ccc(C(F)(F)F)cc1)O3	i	i	i	i	i	i
CCc1ccc(C(=O)CSc2nc(N)cc(=O)[nH]2)cc1	i	nt	i	i	i	i
Nc1nnc(SCC(=O)N2CCCCC2)s1	i	nt	i	i	i	i
COc1cc(/C=N/Nc2ccc(C(F)(F)F)cn2)ccc1O	i	99.5	i	i	i	i
O=C1C=C(c2ccccc2)C[C@@H](c2ccc(Cl)cc2)C1	i	i	nt	nt	nt	i
C/C(=N\NC(=O)c1cccc(N/N=C(\C)c2ccncc2)c1)c1ccncc1	i	99	i	i	i	i
NS(=O)(=O)c1ccc(Sc2ccc3ccccc3c2)nc1	i	99.0	i	i	i	i
O=C(CCCCCN1C(=O)c2ccccc2C1=O)Oc1ccc2c3c(c(=O)oc2c1)CCC3	i	i	i	i	i	i
COc1ccc2c(C)cc(SCC(=O)NC3CCCC3)nc2c1	i	nt	nt	nt	nt	i
CSc1ncc(Cl)c(C(=O)C(C#N)c2nc3c(C)cc(C)cc3c(=O)[nH]2)n1 (stereo not given)	i	86	i	i	i	i
Cc1cc(F)ccc1N1CCC(N2CCN(CCC(C)C)C(CCO)C2)CC1 (stereo not given)	i	i	i	i	i	i
CCOc1ccc(OCCC(=O)N(CC)CC(=O)NCc2cccs2)cc1	i	nt	nt	nt	nt	i
Cc1c(Cl)ccc2c(C(=O)NCCN3CCCCC3)cc(-c3ccccn3)nc12	i	i	i	i	i	i
Cc1cccc(S(=O)(=O)Nc2nc3ccccc3nc2Nc2cccc(C(=O)O)c2)c1	i	98	i	i	i	i
COc1ccc([C@H]2[C@H](C(=O)C(C)(C)C)N3N=Cc4ccccc4C3C23C(=O)OC(C)(C)OC3=O)cc1 (stereo not given in full)	i	95.1	i	i	i	i
CN(C)/C=N/c1nc2nccc(-c3cccc(Cl)c3)n2n1	i	i	i	50.5	i	i
SMILES	MLLE-PAM2 inh	ALR inh	PABP polyA inh	SUMO HTRF inh	eIF4H inh	Efflux pump inh
O=c1cc(-c2ccc(O)c(O)c2)oc2cc(O)c(C3OC(CO)C(O)C(O)C3O)c(O)c12 (stereo not given)	i	99	i	i	i	i
Cc1cc(C)n(C(C[N+](=O)[O-])c2ccc(Cl)cc2)n1 (stereo not given)	i	i	i	i	i	i
O=c1o[nH]c(-c2ccccc2)c1-c1ccccc1	i	89	nt	nt	nt	i
Cc1csc(NC(=O)CSc2nncc(=O)n2N)n1	i	98	i	i	i	i
Cc1ccc(S(=O)(=O)NNC(=O)c2ccc3ccccc3n2)cc1	i	88	i	i	i	i
Cc1ccc(S(=O)(=O)N2CCCCC2)cc1NC(=S)NC(=O)c1ccco1	39.5	i	i	i	i	i
COc1ccc(C(=O)N/N=C(/C)c2ccc(N3CCCCC3)cc2)cc1	i	92.0	i	i	i	i
CN(c1ccccc1)S(=O)(=O)c1cccc(C(=O)NCCCN2CCCC2=O)c1	i	i	nt	nt	nt	i
N#Cc1c(NCCN)nc(NCc2ccccc2)c2c1CCN(Cc1ccccc1)C2	i	nt	72.3	i	61.9	nt
CC(C)(C)c1ccc(C(=O)NCc2nnc(SCC(=O)N3CCCC3)o2)cc1	i	nt	nt	nt	nt	nt
CCOC(=O)N1CCN(CC(O)COc2ccc(C)c(C)c2)CC1 (stereo not given)	i	i	i	i	i	i
Cc1cc([N+](=O)[O-])nn1CCCC(=O)N1CCN(c2ccccc2)CC1	i	98	i	i	i	i
CCN1CCN(CNC(=O)c2cnccn2)CC1	i	i	i	i	i	i
CCCCN1CC(O)=C(c2nc(-c3ccc(Br)cc3)cs2)C1=N	i	i	i	i	i	i
Cc1cccc(C(=O)N2CCCC(N3CCN(c4ccc(F)cc4)CC3)C2)n1 (stereo not given)	i	99.0	i	i	i	i
Nc1nc(SCC(=O)N2CCN(c3ccc(F)cc3)CC2)n[nH]1	i	94	nt	nt	nt	i
CCOC(=O)CSc1cc(C)c(C#N)c2nc3ccccc3n12	i	99	i	i	i	i
CN1/C(=C\C=N\NC(=O)c2ccc(O)cc2)C(C)(C)c2ccccc21	i	i	i	i	?	i
Cc1ccc(CSC2=NCCN2C(=O)c2ccc([N+](=O)[O-])cc2)cc1	i	i	i	i	i	i
Cc1cc(NC(=O)CSc2nccn2-c2ccc(F)cc2)no1	i	i	i	i	i	i
COc1ccc(N=C2NC(=O)/C(=C/c3ccco3)S2)cc1	i	i	i	i	66	i
CCOc1ccc(CCNC(=O)c2cc3c(s2)CS(=O)(=O)C3)cc1OCC	i	i	i	i	i	i
O=C(O)c1ccc(NC2=C(Cl)C(=O)c3ccccc3C2=O)cc1	47	nt	i	i	i	i
CCN(C(=O)COC(=O)/C=C/c1nc2ccccc2s1)c1c(N)n(Cc2ccccc2)c(=O)[nH]c1=O	i	nt	nt	nt	nt	nt
COC(=O)C1=C(C)N(Cc2ccccc2)C(=NCC(C)C)N[C@H]1c1ccccc1	nt	i	61	i	i	i
SMILES	MLLE-PAM2 inh	ALR inh	PABP polyA inh	SUMO HTRF inh	eIF4H inh	Efflux pump inh
CC(C)CC(=O)Nc1ccc(Nc2ccccc2)cc1	i	99	i	i	i	i
CC(C)(C)c1ccc(C(=O)NC(=S)NCc2ccco2)cc1	i	i	i	i	i	i
CCOC(=O)CSc1nc(C(C)C)nc2ccccc12	i	i	i	i	i	i
Oc1c(Br)cc(/C=N/NC(=S)NCc2ccco2)cc1Br	i	89.5	i	i	i	i
O=C(NC(=S)Nc1ccccc1O)c1cccnc1	i	i	i	i	i	i
CCC(=O)c1ccc(OCc2ccc(C(=O)OC)cc2)c(OC)c1	i	i	i	i	i	i
CC(NC(=O)c1ccccc1)C(=O)NC1=NCCS1 (stereo not given)	i	i	i	i	i	i
O=C1CC(c2ccccc2)CC(=O)C1Sc1ccc(Cl)cc1 (stereo not given)	42.1	i	i	i	i	i
C[C@@H]1CCCCO[C@@H](CN(C)C(=O)c2ccncc2)[C@@H](C)CN([C@H](C)CO)C(=O)c2cc(N(C)C)ccc2O1	i	nt	nt	nt	nt	nt
